In the library only some 3.7% were active in any assay of this set; here they are far more common.
ATXN2 expr inh – reduces ATXN2 reporter expression in HEK-293 cells; HEK-293 ATXN2-luciferase reporter, luminescence, 24 h; Potency, µM (doses to about 57 µM), without a hit: at the top dose activity change, negative = inhibition, actives largely listed as inhibitors; actives 0.72% (n = 360,000); AID 1745845; note: % is set by controls: 0 for no effect and ±100 for the full control effect; nearly all actives have a fitted effect of over 55% in size
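qHTS (up to 57 uM final) was run with 24 h compound exposure of reporter cells at 37 °C. Each well was multiplexed: SteadyGlo luminescence measured ATXN2-luciferase expression after a fluorogenic Gly-Phe-AFC viability readout (25 uM final).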
HepG2 tox – counter-screen for TGF-b inhibitors: cytotoxicity in HepG2 cells. HepG2 CAGA-GFP viability, ATP luminescence, 18 h. Potency, µM (titrated, usually from 46.1 µM), without a hit: at the top dose activity change, negative = cytotoxicity, most hits filed as cytotoxic. actives 0.76% (n = 410,000). AID 588856
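CellTiter-Glo luminescence gave cytotoxicity after 18 hours at 37 degrees C. The cells were HepG2 CAGA-GFP in 1% FBS DMEM, stimulated with 500 pg/mL TGF-beta after compound addition. %Activity was normalised to no-cell wells (complete cell-killing) and DMSO (no toxicity), and curves were fitted and classified.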
TGFb inhibitor – blocks TGF-b signaling. HepG2 CAGA-GFP TGF-b/SMAD3 reporter, GFP fluorescence, 18 h; TGF-beta stimulated, 500 pg/mL final. Potency, µM (titrated, usually from 46.1 µM), inactives show at the top dose activity, negative = inhibition, most hits filed as inhibitors. actives 1.2% (n = 410,000). AID 588855; note: % is set by controls: 0 for no effect and ±100 for the full control effect; nearly all actives have a fitted effect of over 65% in size
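Inhibition of TGF-beta-driven CAGA-GFP reporter expression in HEPG2 cells is measured by cellular GFP fluorescence after 18 h stimulation with 500 pg/mL recombinant TGF-beta in 1% FBS medium at 37 degrees C.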
GLP-1R agonist – agonists of human GLP-1 receptor | Potency, µM (top dose mostly 45.6 µM), for the others: top-dose activation, hits mostly activators | AID 624172 | actives 0.007% (n = 380,000) | P43220 | HEK293 GLP-1R CRE-luciferase, luminescence, 4-6 h; cells express a hypersensitive GLP-1R form; note: % of control where 0% means no effect
Target sequence (P43220 whole entry, looked up): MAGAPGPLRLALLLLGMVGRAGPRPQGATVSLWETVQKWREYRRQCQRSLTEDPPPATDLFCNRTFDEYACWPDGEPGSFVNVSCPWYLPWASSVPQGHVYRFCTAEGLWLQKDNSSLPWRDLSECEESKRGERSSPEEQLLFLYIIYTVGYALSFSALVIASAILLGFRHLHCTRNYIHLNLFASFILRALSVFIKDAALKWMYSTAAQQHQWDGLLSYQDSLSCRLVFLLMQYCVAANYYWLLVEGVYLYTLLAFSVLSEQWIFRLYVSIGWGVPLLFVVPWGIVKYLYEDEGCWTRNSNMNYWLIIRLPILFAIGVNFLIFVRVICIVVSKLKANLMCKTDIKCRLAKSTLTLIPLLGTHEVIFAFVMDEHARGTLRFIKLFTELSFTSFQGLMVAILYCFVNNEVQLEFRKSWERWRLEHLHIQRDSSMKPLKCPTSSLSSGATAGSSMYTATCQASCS
GLP1R inv ag – inverse agonists of human GLP-1 receptor; P43220; HEK293 GLP-1R CRE-luciferase, luminescence, 24 h; GLP-1R form is constitutively active; Potency, µM (doses to about 38.3 µM), for the others: top-dose activity change, negative = inhibition, most hits filed as inhibitors; actives 1.6% (n = 410,000); note: % is set by controls: 0 for no effect and ±100 for the full control effect; nearly all actives have a fitted effect of over 55% in size
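Stable HEK293 clone (constitutively active GLP-1R + cAMP-response luciferase); 200 cells/uL plated, 12 h pre-culture, compound 24 hr, 37 deg C/5% CO2; detection reagent 12 min RT; luminescence.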
S2 tox – viability counter-screen for ATXN expression inhibitors | Potency, µM (top dose mostly 56.7 µM), most hits filed as cytotoxic | AID 651635 | actives 0.49% (n = 400,000) | S2 cells (HEK-293 line with an ATXN2-luciferase reporter) viability, CellTiter-Fluor protease fluorescence, 24 h; note: nearly all actives have a fitted effect of over 40% in size
* = called active by the depositor. Calls come from the whole dose curve; as a rule, active = well fitted curve in the direction sought with a large enough effect; inconclusive = small, poorly fitted or top-dose-only effect, or another doubt; inactive = no such curve, though single readings can be large; an effect the other way counts as inactive or inconclusive. Potency is the fitted concentration of half-maximal effect.

For Cc1c(C(=O)N(C)CC2CCCN(C)C2)cnn1-c1nccc(-c2ccco2)n1 (stereo not given) the results were S2 tox inactive.
Screening CC(NC(=O)c1cccnc1)c1nnc2n1CCN(Cc1ccc(-c3ccccc3Cl)o1)CC2 (stereo not given) returned S2 tox inactive.
For COc1ccc(-c2nc3cnccn3c2Nc2ccc(C)cc2)cc1 the results were ATXN2 expr inh -26%, HepG2 tox -2%, TGFb inhibitor inconclusive, GLP-1R agonist 22%, GLP1R inv ag inconclusive and S2 tox inconclusive.
For COc1cccc(C(c2ccccc2)N2C3CCC2CN(S(=O)(=O)c2ccc(F)cc2)CC3)c1 (stereo not given) the results were ATXN2 expr inh 2%, HepG2 tox 0%, TGFb inhibitor -19%, GLP-1R agonist -20%, GLP1R inv ag 3.5µM* and S2 tox inactive.
For Cc1c(N)nc([C@@H](CC(N)=O)NC[C@H](N)C(N)=O)nc1C(=O)N[C@H](C(=O)N[C@@H](C)[C@@H](O)[C@@H](C)C(=O)N[C@H](C(=O)NCCc1nc(-c2nc(C(=O)NCCCN[C@H](C)c3ccccc3)cs2)cs1)[C@H](C)O)[C@@H](O[C@H]1O[C@@H](CO)[C@H](O)[C@@H](O)[C@H]1O[C@H]1O[C@@H](CO)[C@@H](O)[C@H](OC(N)=O)[C@H]1O)c1cnc[nH]1 the results were GLP-1R agonist -5%.
Screening COc1cccc(-c2csc(N3CCN(C(=O)NC45CC6CC(CC(C6)C4)C5)CC3)n2)c1 returned ATXN2 expr inh -30%, HepG2 tox -51%, TGFb inhibitor -10%, GLP-1R agonist -10%, GLP1R inv ag 5µM* and S2 tox inactive.
For CCn1nc(C)c(C(=O)Nc2cc(Oc3cc(C)cc(C)c3)cc([N+](=O)[O-])c2)c1C the results were ATXN2 expr inh -25%, HepG2 tox -46%, TGFb inhibitor 14µM*, GLP-1R agonist -7%, GLP1R inv ag inconclusive and S2 tox inactive.
Screening CS(=O)(=O)N(CC(=O)Nc1ccc(CC#N)cc1)c1ccc(C23CC4CC(CC(C4)C2)C3)cc1 returned ATXN2 expr inh -28%, HepG2 tox -38%, TGFb inhibitor 7.1µM*, GLP-1R agonist 1%, GLP1R inv ag inconclusive and S2 tox inconclusive.
Screening CCOc1ccc(Br)cc1C1=NN(C(C)=O)C(c2ccc([N+](=O)[O-])s2)O1 (stereo not given) returned ATXN2 expr inh -6%, HepG2 tox -99%, TGFb inhibitor 13µM*, GLP-1R agonist 12%, GLP1R inv ag 51% and S2 tox inactive.
Screening O=C(c1ccc(Cl)cc1)N1CCC2CC1c1cc(-c3ccccc3)ccc12 (stereo not given) returned ATXN2 expr inh -12%, HepG2 tox -17%, TGFb inhibitor 20µM*, GLP-1R agonist -1%, GLP1R inv ag inconclusive and S2 tox inactive.
For CCC(CO)Oc1cc(NCc2ccc(C(C)(C)C)cc2)c2ncn(C(C)C)c2c1 (stereo not given) the results were ATXN2 expr inh inconclusive, HepG2 tox -88%, TGFb inhibitor inconclusive, GLP-1R agonist -5%, GLP1R inv ag inconclusive and S2 tox 32µM*.
c1ccc(-c2cc(-c3nc(-c4ccccn4)no3)c3ccccc3n2)cc1 was read as ATXN2 expr inh 4%, HepG2 tox -30%, TGFb inhibitor -16%, GLP-1R agonist 4%, GLP1R inv ag 15% and S2 tox inactive.
For O=C(NCC1CC1)c1onc(CSc2ccc(F)cc2)c1C(=O)NCC1CC1 the results were ATXN2 expr inh 4%, HepG2 tox -15%, TGFb inhibitor 16%, GLP-1R agonist -1%, GLP1R inv ag inconclusive and S2 tox inactive.
`CCOc1cc(CNc2ccc(O)cc2)cc(Cl)c1OCc1ccccc1` gave ATXN2 expr inh 32µM*, HepG2 tox -95%, TGFb inhibitor inconclusive, GLP1R inv ag 11% and S2 tox 22µM*.
`CC(=O)N(C1CC(C)C(C#N)(C#N)C1(C#N)C#N)N(C)C` (stereo not given) gave ATXN2 expr inh inconclusive, HepG2 tox -38%, TGFb inhibitor inconclusive, GLP-1R agonist -3%, GLP1R inv ag inconclusive and S2 tox 30µM*.
For O=C(Cn1c(SCC(=O)Nc2ccc(F)cc2)nc2ccccc21)NCc1ccc(F)cc1 the results were ATXN2 expr inh -17%, HepG2 tox -58%, TGFb inhibitor -25%, GLP1R inv ag inconclusive and S2 tox inconclusive.
`O=C(C[C@H]1C[C@H](C(=O)N2CCOCC2)[C@@]2(CCC3CCCC3)c3[nH]c4ccc(Cl)cc4c3CCN2C1=O)NCC12CC3CC(CC(C3)C1)C2` gave ATXN2 expr inh -4%, HepG2 tox -1%, TGFb inhibitor -6%, GLP-1R agonist -2%, GLP1R inv ag -6% and S2 tox inactive.
COc1ccc(CCN2C(=O)CSC2=S)cc1OC was read as ATXN2 expr inh inconclusive, HepG2 tox -58%, TGFb inhibitor inconclusive, GLP-1R agonist 2%, GLP1R inv ag 5.6µM* and S2 tox 22µM*.
`O=C(C[n+]1ccccc1Cl)c1ccc(Br)cc1` gave HepG2 tox -5% and TGFb inhibitor -11%.
`Cc1ccc(S(=O)(=O)Oc2ccccc2-c2ccccc2)cc1` gave ATXN2 expr inh -24%, HepG2 tox 0%, TGFb inhibitor -8%, GLP-1R agonist 8%, GLP1R inv ag 2.5µM* and S2 tox inconclusive.
For CCOc1ccc(/C=C/C2=Cc3c(sc(NC(=O)CSc4n[nH]c(N)n4)c3C#N)C(C)(C)C2)cc1 the results were ATXN2 expr inh inconclusive, HepG2 tox 20µM*, TGFb inhibitor -16%, GLP-1R agonist 1% and GLP1R inv ag inconclusive.
Screening Cc1ccc(-c2nc(P(=O)(c3ccccc3)c3ccccc3)c(N3CCOCC3)o2)cc1 returned ATXN2 expr inh -11%, HepG2 tox -20%, TGFb inhibitor -22%, GLP-1R agonist 4%, GLP1R inv ag 10µM* and S2 tox inactive.
CN1CCN(c2nc(C#N)cc(-c3ccccc3)n2)CC1 was read as ATXN2 expr inh -20%, HepG2 tox -3%, TGFb inhibitor -8%, GLP-1R agonist 0%, GLP1R inv ag 13µM* and S2 tox inactive.
Screening CCc1ccc(OCCCCn2c(CCNC(=O)C3CCCCC3)nc3ccccc32)cc1 returned HepG2 tox -14% and TGFb inhibitor -9%.
COC(=O)c1c(OCc2cccnc2)cc(=O)n2c1CCN(C(=O)c1ccc(OC)c(F)c1)CC2 was read as S2 tox inactive.
`COc1ccc(NC(=O)Nc2nc(C(N)Cc3ccc(C(F)(F)F)cc3)cs2)cc1` (stereo not given) gave ATXN2 expr inh inconclusive, HepG2 tox 10µM*, TGFb inhibitor 11µM*, GLP-1R agonist -7%, GLP1R inv ag inconclusive and S2 tox inactive.

Bioassay records as filed in PubChem BioAssay.
